From article PMC7862700, “An all-to-all approach to the identification of sequence-specific readers for epigenetic DNA modifications on cytosine”

Columns and labels:
Test in all cases: DAPPL (digital affinity profiling via proximity ligation, sequencing); 10 mM Tris-HCl pH 7.5, 50 mM NaCl, 1 mM DTT, 4% glycerol, room temperature, 30 min; GST-TFs on glutathione beads, 16-mer random dsDNA library, 0.1% formaldehyde crosslink after washing; high values mean tight binding
FEV = biological target: T1, FEV (Homo sapiens, UniProt Q99581 1-238); conditions: protein: recombinant; tags: N-terminal GST; dsDNA, one strand shown
T1 sequence: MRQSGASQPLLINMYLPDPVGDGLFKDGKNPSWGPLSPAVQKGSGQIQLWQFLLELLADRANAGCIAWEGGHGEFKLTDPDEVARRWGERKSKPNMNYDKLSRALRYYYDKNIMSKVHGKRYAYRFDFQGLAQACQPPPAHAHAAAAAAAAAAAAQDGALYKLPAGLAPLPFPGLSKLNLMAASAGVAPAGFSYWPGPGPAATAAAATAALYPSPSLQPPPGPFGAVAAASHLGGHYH
Outline: (§1)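 Binding signal is each hexamer's read frequency for a factor divided by its frequency in the tag-only sample. The factors were GST-fused human transcription factors from yeast, captured on glutathione beads, DNA-barcoded and pooled with that sample. Pools were incubated with 200 nmole of a random double-stranded 16-mer DNA library in Tris/NaCl/DTT/glycerol buffer at room temperature for 30 min, then washed, crosslinked with 0.1% formaldehyde, proximity-ligated with BsaI/T4 ligase (1 h, 37 °C), PCR-amplified and sequenced on an Illumina NextSeq500.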

ETV5 = ETV5 (Homo sapiens, UniProt P41161 1-510); conditions: protein: recombinant; tags: N-terminal GST; dsDNA, one strand shown
Chain of ETV5 (P41161 whole entry): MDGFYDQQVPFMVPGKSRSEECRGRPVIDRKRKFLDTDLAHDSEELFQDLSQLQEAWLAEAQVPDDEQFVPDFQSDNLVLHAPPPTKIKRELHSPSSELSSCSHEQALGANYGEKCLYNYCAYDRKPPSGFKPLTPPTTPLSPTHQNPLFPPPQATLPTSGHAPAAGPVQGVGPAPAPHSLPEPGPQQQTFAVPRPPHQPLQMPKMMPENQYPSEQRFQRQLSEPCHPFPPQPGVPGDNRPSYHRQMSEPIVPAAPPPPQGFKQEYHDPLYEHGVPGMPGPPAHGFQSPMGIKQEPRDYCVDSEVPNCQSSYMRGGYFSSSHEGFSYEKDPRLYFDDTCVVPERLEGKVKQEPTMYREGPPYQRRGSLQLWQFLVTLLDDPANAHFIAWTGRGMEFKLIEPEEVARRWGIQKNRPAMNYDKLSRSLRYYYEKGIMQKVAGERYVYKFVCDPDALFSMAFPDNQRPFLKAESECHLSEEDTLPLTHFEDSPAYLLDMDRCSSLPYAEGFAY
Outline: as §1

HSF1 = HSF1 (Homo sapiens, UniProt Q00613 1-529); conditions: protein: recombinant; tags: N-terminal GST; chain copies: 3; dsDNA, one strand shown
Chain of HSF1 (Q00613 whole entry): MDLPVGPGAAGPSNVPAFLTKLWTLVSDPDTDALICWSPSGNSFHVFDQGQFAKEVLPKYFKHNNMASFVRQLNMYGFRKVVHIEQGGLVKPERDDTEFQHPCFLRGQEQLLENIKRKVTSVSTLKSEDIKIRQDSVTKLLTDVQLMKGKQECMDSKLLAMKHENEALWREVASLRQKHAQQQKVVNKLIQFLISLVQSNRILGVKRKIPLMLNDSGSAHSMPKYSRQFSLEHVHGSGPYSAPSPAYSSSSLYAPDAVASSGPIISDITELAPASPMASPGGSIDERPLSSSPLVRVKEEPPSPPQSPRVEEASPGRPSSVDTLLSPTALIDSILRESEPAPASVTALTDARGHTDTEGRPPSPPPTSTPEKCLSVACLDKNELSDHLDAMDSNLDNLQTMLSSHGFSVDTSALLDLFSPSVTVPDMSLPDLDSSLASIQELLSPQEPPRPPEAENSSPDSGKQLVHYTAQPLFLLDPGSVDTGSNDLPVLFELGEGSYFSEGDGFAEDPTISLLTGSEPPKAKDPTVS
Outline: as §1

SPIC = biological target: T2, SPIC (Homo sapiens, UniProt Q8N5J4 1-248); conditions: protein: recombinant; tags: N-terminal GST; dsDNA, one strand shown
T2 sequence: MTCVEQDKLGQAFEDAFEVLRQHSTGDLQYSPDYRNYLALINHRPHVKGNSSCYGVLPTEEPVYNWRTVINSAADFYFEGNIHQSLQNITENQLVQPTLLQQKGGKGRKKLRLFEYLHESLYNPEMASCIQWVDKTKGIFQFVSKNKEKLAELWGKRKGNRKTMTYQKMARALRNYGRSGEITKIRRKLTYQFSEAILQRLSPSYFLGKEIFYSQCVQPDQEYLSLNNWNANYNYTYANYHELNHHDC
Outline: as §1

ELF4 = ELF4 (Homo sapiens, UniProt Q99607 1-663); conditions: protein: recombinant; tags: N-terminal GST; dsDNA, one strand shown
Chain of ELF4 (Q99607 whole entry): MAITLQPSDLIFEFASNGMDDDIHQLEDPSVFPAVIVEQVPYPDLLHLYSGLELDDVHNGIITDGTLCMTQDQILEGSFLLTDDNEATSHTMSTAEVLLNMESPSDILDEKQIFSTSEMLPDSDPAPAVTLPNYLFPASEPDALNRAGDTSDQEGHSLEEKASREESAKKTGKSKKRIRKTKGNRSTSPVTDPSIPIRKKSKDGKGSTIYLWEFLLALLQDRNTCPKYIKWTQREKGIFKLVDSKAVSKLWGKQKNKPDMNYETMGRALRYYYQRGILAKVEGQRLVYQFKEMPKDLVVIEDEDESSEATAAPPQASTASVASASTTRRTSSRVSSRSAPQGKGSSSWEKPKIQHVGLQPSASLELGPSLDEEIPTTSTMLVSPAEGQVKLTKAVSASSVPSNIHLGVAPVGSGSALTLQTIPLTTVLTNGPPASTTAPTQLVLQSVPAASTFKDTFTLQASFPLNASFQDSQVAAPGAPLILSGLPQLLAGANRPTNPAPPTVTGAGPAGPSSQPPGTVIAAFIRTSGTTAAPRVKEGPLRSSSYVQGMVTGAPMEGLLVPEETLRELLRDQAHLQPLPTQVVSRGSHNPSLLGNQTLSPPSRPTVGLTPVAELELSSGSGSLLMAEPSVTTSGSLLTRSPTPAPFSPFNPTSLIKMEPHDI
Outline: as §1

ELK4 = biological target: T3, ELK4 (Homo sapiens, UniProt P28324-2 1-405); conditions: protein: recombinant; tags: N-terminal GST; dsDNA, one strand shown
T3 sequence: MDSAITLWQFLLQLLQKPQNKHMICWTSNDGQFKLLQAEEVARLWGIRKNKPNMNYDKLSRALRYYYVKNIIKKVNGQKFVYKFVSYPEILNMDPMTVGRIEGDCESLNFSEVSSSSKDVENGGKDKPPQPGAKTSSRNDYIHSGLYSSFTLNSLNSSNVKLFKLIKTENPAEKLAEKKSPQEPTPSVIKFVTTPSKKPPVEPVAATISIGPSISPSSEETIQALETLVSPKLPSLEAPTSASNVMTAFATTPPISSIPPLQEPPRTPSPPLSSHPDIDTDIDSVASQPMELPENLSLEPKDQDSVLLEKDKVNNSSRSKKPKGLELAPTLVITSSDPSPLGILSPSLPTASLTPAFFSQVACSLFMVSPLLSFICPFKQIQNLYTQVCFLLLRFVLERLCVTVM
Outline: as §1

ETV2 = biological target: T4, ETV2 (Homo sapiens, UniProt O00321 1-342); conditions: protein: recombinant; tags: N-terminal GST; dsDNA, one strand shown
T4 sequence: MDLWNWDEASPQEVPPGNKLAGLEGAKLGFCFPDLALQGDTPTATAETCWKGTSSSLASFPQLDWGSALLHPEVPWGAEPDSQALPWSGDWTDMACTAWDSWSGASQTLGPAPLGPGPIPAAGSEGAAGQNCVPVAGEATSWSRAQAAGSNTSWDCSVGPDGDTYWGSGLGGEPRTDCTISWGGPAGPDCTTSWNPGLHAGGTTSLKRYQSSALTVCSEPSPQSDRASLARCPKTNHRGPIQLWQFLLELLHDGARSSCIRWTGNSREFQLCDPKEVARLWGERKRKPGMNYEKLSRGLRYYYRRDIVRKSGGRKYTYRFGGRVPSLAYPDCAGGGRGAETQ
Outline: as §1

ELF3 = biological target: T5, ELF3 (Homo sapiens, UniProt P78545 1-371); conditions: protein: recombinant; tags: N-terminal GST; dsDNA, one strand shown
T5 sequence: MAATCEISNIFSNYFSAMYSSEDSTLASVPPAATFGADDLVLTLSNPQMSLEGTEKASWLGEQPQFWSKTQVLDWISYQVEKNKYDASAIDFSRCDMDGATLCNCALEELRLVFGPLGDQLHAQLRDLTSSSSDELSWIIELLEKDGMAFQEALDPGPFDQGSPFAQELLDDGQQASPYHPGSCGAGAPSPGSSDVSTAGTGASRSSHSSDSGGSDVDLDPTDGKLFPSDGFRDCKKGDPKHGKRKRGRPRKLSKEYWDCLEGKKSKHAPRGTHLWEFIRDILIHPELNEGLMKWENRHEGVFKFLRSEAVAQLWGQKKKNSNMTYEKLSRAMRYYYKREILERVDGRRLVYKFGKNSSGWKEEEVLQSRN
Outline: as §1

CRX = CRX (Homo sapiens, UniProt O43186 1-299); conditions: protein: recombinant; tags: N-terminal GST; dsDNA, one strand shown
Chain of CRX (O43186 whole entry): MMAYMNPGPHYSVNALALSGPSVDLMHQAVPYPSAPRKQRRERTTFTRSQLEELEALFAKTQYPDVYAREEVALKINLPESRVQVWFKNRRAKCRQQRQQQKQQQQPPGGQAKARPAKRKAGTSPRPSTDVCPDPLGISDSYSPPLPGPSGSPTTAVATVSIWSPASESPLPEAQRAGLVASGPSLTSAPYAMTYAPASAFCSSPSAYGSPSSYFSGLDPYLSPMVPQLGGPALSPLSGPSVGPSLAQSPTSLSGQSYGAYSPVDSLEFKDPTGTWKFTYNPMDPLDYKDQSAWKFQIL
Outline: as §1

ETV1 = ETV1 (Homo sapiens, UniProt P50549 1-477); conditions: protein: recombinant; tags: N-terminal GST; dsDNA, one strand shown
Chain of ETV1 (P50549 whole entry): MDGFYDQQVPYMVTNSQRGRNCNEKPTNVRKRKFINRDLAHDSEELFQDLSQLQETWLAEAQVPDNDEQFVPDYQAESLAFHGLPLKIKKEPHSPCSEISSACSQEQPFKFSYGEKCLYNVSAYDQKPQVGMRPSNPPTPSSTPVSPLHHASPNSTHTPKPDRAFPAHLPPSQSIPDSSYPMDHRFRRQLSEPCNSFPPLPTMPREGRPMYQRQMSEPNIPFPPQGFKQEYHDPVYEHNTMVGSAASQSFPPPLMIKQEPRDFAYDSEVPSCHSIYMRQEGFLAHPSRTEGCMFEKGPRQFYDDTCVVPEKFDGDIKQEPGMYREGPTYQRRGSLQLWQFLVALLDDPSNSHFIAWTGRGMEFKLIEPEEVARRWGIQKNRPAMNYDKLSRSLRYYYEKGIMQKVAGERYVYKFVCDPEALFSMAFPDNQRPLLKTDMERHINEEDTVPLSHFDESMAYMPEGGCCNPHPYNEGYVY
Outline: as §1

ERF = biological target: T6, ERF (Homo sapiens, UniProt P50548 1-548); conditions: protein: recombinant; tags: N-terminal GST; dsDNA, one strand shown
T6 sequence: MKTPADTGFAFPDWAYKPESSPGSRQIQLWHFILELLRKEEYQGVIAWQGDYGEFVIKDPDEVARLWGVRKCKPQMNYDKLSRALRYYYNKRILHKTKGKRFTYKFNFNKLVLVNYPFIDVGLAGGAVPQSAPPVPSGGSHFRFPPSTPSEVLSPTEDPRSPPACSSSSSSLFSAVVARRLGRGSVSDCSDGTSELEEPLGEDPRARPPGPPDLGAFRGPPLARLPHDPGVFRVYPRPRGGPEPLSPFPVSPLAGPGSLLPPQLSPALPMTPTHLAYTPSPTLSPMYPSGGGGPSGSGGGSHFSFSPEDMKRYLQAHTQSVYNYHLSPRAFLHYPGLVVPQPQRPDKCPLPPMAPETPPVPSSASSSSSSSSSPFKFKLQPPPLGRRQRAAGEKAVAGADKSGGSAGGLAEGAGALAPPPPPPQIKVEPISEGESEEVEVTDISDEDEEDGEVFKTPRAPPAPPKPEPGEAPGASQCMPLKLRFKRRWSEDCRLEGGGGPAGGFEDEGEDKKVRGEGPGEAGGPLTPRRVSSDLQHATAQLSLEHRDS
Outline: as §1

ETV3L = biological target: T7, ETV3L (Homo sapiens, UniProt Q6ZN32 1-361); conditions: protein: recombinant; tags: N-terminal GST; dsDNA, one strand shown
T7 sequence: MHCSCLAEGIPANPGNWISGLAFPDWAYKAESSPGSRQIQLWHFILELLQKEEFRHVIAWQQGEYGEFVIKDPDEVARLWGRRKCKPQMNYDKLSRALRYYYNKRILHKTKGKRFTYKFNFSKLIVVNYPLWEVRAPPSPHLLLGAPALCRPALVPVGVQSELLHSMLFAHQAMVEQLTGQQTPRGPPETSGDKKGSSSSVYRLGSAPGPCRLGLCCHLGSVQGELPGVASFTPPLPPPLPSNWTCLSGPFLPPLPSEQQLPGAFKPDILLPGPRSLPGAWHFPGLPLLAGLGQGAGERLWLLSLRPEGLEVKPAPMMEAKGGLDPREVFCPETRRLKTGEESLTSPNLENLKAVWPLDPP
Outline: as §1

ETS2 = biological target: T8, ETS2 (Homo sapiens, UniProt P15036 1-469); conditions: protein: recombinant; tags: N-terminal GST; dsDNA, one strand shown
T8 sequence: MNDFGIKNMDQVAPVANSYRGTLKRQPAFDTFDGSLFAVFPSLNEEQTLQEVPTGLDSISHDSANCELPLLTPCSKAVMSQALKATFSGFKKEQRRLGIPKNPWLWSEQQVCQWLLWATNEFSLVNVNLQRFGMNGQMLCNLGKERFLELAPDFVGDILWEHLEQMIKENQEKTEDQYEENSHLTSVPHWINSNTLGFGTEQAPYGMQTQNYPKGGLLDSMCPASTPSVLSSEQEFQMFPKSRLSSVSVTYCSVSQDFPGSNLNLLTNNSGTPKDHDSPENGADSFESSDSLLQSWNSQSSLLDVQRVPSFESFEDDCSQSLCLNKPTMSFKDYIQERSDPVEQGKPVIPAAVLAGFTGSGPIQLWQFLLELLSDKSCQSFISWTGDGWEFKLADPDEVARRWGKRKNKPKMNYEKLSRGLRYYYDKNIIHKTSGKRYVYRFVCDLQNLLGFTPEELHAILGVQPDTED
Outline: as §1

SPDEF = biological target: T9, SPDEF (Homo sapiens, UniProt O95238 1-335); conditions: protein: recombinant; tags: N-terminal GST; dsDNA, one strand shown
T9 sequence: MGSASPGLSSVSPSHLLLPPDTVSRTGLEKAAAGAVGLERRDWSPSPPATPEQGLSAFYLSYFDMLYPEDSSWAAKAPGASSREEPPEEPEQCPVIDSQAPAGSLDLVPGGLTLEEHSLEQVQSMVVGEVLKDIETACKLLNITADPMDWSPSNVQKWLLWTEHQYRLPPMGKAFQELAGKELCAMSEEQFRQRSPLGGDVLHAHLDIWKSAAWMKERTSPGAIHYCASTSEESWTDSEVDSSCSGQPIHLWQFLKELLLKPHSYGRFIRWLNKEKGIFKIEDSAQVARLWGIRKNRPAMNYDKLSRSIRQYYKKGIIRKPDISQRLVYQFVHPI
Outline: as §1

ETV7 = biological target: T10, ETV7 (Homo sapiens, UniProt Q9Y603 1-341); conditions: protein: recombinant; tags: N-terminal GST; dsDNA, one strand shown
T10 sequence: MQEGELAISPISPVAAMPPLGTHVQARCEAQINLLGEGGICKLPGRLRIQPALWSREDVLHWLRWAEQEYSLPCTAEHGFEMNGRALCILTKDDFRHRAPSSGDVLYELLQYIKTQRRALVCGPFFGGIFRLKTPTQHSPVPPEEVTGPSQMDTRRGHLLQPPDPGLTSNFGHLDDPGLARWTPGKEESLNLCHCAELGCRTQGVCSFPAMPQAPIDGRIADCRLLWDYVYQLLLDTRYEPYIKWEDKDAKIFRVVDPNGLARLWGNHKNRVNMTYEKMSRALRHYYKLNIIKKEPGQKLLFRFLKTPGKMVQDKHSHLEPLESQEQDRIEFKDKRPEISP
Outline: as §1

ELF5 = biological target: T11, ELF5 (Homo sapiens, UniProt Q9UKW6-2 1-255); conditions: protein: recombinant; tags: N-terminal GST; dsDNA, one strand shown
T11 sequence: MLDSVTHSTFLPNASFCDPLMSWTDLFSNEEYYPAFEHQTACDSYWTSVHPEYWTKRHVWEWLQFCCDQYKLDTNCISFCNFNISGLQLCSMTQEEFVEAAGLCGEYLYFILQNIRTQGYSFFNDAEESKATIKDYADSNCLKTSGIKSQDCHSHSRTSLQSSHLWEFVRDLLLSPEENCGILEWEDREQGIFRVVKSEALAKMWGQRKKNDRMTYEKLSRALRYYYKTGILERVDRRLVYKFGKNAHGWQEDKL
Outline: as §1

ETV3 = biological target: T12, ETV3 (Homo sapiens, UniProt P41162-2 1-143); conditions: protein: recombinant; tags: N-terminal GST; dsDNA, one strand shown
T12 sequence: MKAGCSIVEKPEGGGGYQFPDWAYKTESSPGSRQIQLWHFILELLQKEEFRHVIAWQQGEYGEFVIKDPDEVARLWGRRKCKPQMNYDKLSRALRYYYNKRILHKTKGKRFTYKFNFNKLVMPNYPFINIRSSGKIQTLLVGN
Outline: as §1

ETV6 = ETV6 (Homo sapiens, UniProt P41212 1-452); conditions: protein: recombinant; tags: N-terminal GST; dsDNA, one strand shown
Chain of ETV6 (P41212 whole entry): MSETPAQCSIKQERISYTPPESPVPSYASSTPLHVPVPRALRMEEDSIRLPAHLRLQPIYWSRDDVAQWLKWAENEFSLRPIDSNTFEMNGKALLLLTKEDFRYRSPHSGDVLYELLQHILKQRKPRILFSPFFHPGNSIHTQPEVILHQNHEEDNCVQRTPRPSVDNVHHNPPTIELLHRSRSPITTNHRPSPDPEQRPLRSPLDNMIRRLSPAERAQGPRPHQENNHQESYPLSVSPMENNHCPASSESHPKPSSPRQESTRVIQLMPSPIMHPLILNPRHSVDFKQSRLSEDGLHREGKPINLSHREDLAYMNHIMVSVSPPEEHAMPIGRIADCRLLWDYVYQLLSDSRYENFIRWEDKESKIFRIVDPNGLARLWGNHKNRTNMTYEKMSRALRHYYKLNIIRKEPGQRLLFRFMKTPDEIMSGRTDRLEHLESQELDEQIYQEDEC
Outline: as §1

Sequence	binding signal (FEV)	binding signal (ETV5)	binding signal (HSF1)	binding signal (SPIC)	binding signal (ELF4)	binding signal (ELK4)	binding signal (ETV2)	binding signal (ELF3)	binding signal (CRX)	binding signal (ETV1)	binding signal (ERF)	binding signal (ETV3L)	binding signal (ETS2)	binding signal (SPDEF)	binding signal (ETV7)	binding signal (ELF5)	binding signal (ETV3)	binding signal (ETV6)
CCATAA	1.11 fold enrichment (6-mer frequency, TF over GST control)	1.12 fold enrichment (6-mer frequency, TF over GST control)	1.29 fold enrichment (6-mer frequency, TF over GST control)	1.33 fold enrichment (6-mer frequency, TF over GST control)	1.19 fold enrichment (6-mer frequency, TF over GST control)	1.11 fold enrichment (6-mer frequency, TF over GST control)	1.24 fold enrichment (6-mer frequency, TF over GST control)	1.07 fold enrichment (6-mer frequency, TF over GST control)	1.64 fold enrichment (6-mer frequency, TF over GST control)	1.23 fold enrichment (6-mer frequency, TF over GST control)	1.24 fold enrichment (6-mer frequency, TF over GST control)	1.22 fold enrichment (6-mer frequency, TF over GST control)	1.22 fold enrichment (6-mer frequency, TF over GST control)	1.12 fold enrichment (6-mer frequency, TF over GST control)	1.15 fold enrichment (6-mer frequency, TF over GST control)	1.1 fold enrichment (6-mer frequency, TF over GST control)	1.25 fold enrichment (6-mer frequency, TF over GST control)	1.21 fold enrichment (6-mer frequency, TF over GST control)
TAAGAT	1.15 fold enrichment (6-mer frequency, TF over GST control)	1.13 fold enrichment (6-mer frequency, TF over GST control)	1.76 fold enrichment (6-mer frequency, TF over GST control)	1.25 fold enrichment (6-mer frequency, TF over GST control)	1.21 fold enrichment (6-mer frequency, TF over GST control)	1.29 fold enrichment (6-mer frequency, TF over GST control)	1.31 fold enrichment (6-mer frequency, TF over GST control)	1.3 fold enrichment (6-mer frequency, TF over GST control)	2.49 fold enrichment (6-mer frequency, TF over GST control)	1.28 fold enrichment (6-mer frequency, TF over GST control)	1.3 fold enrichment (6-mer frequency, TF over GST control)	1.12 fold enrichment (6-mer frequency, TF over GST control)	1.19 fold enrichment (6-mer frequency, TF over GST control)	1.31 fold enrichment (6-mer frequency, TF over GST control)	1.19 fold enrichment (6-mer frequency, TF over GST control)	1.11 fold enrichment (6-mer frequency, TF over GST control)	1.2 fold enrichment (6-mer frequency, TF over GST control)	1.28 fold enrichment (6-mer frequency, TF over GST control)
